Source: PubChem
SMN2 splice enh: increases expression of the SMN2 splice variant. HEK293 SMN2-luciferase splicing reporter, luminescence, 30-36 h. Potency, µM (top dose mostly 46.1 µM), inactives show top-dose activity change, positive = activation, usual class: activators. 2.8% of 210,000 active. AID 1458; also: % of control where 0% means no effect; nearly all actives have a fitted effect of over 55% in size
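HEK293 cells carry an SMN2 minigene-luciferase reporter in which exon 7 inclusion puts luciferase in frame. Cells were seeded at 2000 cells/well, attached for 10-12 hours, then exposed to compounds for 30-36 hours at 37C before ONE-Glo luminescence.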
ELG1 genotox: genotoxicity induction in ELG1-luciferase HEK293T cells | HEK293T ELG1-luciferase reporter, luminescence, 16 h | Potency, µM (top dose mostly 46 µM), inactives show at the highest dose activity change, positive = activation, most hits filed as activators | 1.3% of 330,000 active; also: % of control where 0% means no effect; nearly all actives have a fitted effect of over 60% in size
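Genotoxicity was scored as increased ELG1-luciferase reporter signal, measured by ONE-Glo luminescence (30 min, room temperature). Compound or vehicle exposure of the HEK293T reporter cells lasted 16 hr at 37°C.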
NPC1 prom act: activates the NPC1 promoter; Huh7 NPC1 promoter luciferase reporter, 24 h; Potency, µM (doses to about 9.22 µM), without a hit: top-dose activation, usual class: activators; 2.4% of 320,000 active; also: % of control where 0% means no effect; nearly all actives have a fitted effect of over 60% in size
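Luciferase expression driven by the NPC1 promoter was measured in stably transfected Huh7 cells after a 24 h compound incubation, using a luciferase reagent and a luminescence read.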
FLuc counter: counter-screen for miR-21 project: firefly luciferase inhibitors or activators; purified FLuc, Km substrates, luminescence inhibition; AID 588342; Potency, µM (highest dose often 57.5 µM), inactives show top-dose activity change, negative = inhibition, usual class: inhibitors; 6.9% of 360,000 active;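 also: plate controls were vehicle for no effect and reference inhibitor for full effect; nearly all actives have a fitted effect of over 55% in size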
Target sequence (P08659 whole entry, looked up): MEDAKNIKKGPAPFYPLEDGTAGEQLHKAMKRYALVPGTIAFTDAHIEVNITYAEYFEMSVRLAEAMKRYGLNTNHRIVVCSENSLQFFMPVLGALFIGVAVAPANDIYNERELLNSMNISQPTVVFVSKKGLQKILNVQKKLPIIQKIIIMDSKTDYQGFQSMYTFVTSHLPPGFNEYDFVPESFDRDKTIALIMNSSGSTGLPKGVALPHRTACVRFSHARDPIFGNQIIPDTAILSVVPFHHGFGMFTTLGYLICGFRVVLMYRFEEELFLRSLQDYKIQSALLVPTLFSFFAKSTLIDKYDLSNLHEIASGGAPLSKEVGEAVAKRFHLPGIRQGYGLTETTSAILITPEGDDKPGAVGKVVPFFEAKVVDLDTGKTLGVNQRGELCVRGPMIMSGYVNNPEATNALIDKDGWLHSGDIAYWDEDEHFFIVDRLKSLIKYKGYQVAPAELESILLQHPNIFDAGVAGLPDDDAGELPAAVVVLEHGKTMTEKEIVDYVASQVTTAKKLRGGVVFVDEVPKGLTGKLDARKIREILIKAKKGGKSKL
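Biochemical qHTS of compounds, final roughly 60 µM downward over six points, against 10 nM purified firefly luciferase using Km concentrations of substrates (10 uM D-luciferin, 10 uM ATP) in Tris acetate pH 7.5 buffer; luminescence output.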
Rab9 prom act: activates the Rab9 promoter. Potency, µM (highest dose often 9.22 µM), without a hit: at the highest dose activation, negative = inhibition, most hits filed as activators. Huh7 Rab9 promoter-luciferase reporter, luminescence, 24 h. 2.8% of 320,000 active. AID 485297; also: % of control where 0% means no effect; nearly all actives have a fitted effect of over 60% in size
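Cell-based reporter: Huh7 stable for Rab9 promoter-driven luciferase, plated in reduced-serum medium with 10% FBS at 1500 cells/well, compound-treated 24 h at 37 °C, luminescence read after 10 min reagent.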
Active calls of the source: *; ? = inconclusive; . = no result shown; [ ] = dose if it differs, or a comment. Most compounds without a hit are left out; they make up all but 7.4% or so of the library. Calls follow the shape of the dose curve; as a rule, active = well fitted curve in the direction sought with a large enough effect; inconclusive = small, poorly fitted or top-dose-only effect, or another doubt; inactive = no such curve, though single readings can be large; an effect the other way counts as inactive or inconclusive. Potency is read from the fitted curve at half-maximal effect.

SMILES	SMN2 splice enh	ELG1 genotox	NPC1 prom act	FLuc counter	Rab9 prom act
N#Cc1ccccc1OCC(=O)N1CCN(c2ccccc2F)CC1	-25%	.	.	0%	.
O=C1COc2ccc(-c3cc(-c4ccc(Cl)cc4)c4c(n3)-c3ccccc3OC4)cc2N1	8%	.	.	-3%	.
COc1ccc(OCc2cc(C(=O)N3CCSCC3)no2)c(Cl)c1	.	?	2.8µM*	11µM*	2.8µM*
O=C(Nc1ccc([N+](=O)[O-])cc1)c1ccccc1	.	15%	2.2µM*	17µM*	3.2µM*
CC1=C(C(=O)OCc2ccc(C)cc2)C(c2ccccc2F)CC(=O)N1 (stereo not drawn)	-3%	.	.	-13%	.
CCOC(=O)/C(C#N)=C/c1ccc(-c2ccccc2)o1	0%	.	.	9.5µM*	.
CC(C)Oc1cccc(-c2cc(C(=O)N3CCN(S(C)(=O)=O)CC3)c3ccccc3n2)c1	?	-15%	20%	3µM*	25%
O=C(Nc1cccc([N+](=O)[O-])c1)c1cc2ccccc2cc1O	.	15%	3%	0.95µM*	-40%
CCCCCc1ccc(-c2cn(CCCOCc3ccccc3)nn2)cc1	.	-1%	3%	-1%	-2%
[N-]=[N+]=NCC1OC(n2cnc3c(=O)[nH]c(N)nc32)C(O)C1O (stereo not drawn)	1%	.	.	.	.
CN(C)C(=O)c1ccc(-c2cc(C(F)(F)F)nn2C)s1	.	?	3.5µM*	15µM*	?
O=C(CSc1ccc2nnc(CCNC(=O)c3ccccc3)n2n1)Nc1ccccc1	-17%	2%	-3%	-2%	1%
CCN(CC)S(=O)(=O)c1ccc(N2CCOCC2)c(NC(=O)c2ccc(F)cc2)c1	9%	-9%	-2%	0%	-1%
O=C(Nc1ccc2c(c1)OCO2)C1COc2ccccc2O1 (stereo not drawn)	?	?	?	17µM*	2.8µM*
Cc1cc(C)c(S(=O)(=O)NCc2ccc3c(c2)CCN3C(=O)c2ccccc2)c(C)c1	.	.	.	5%	.
CCOC(=O)c1sc(NC(=O)c2ccco2)c(C#N)c1C	-3%	-2%	0%	13µM*	-2%
CN(C(=O)COC(=O)c1n[nH]c(=O)c2ccccc12)c1ccccc1	.	-1%	0%	6%	-3%
CCCCCCC(=O)N1CCCC(c2nc(-c3cccc(OC)c3)no2)C1 (stereo not drawn)	.	-4%	-6%	-4%	-3%
CCc1ccc(NC(=S)NCc2ccccc2)cc1	11µM*	11%	27%	?	?
COc1cccc(-c2cc(C(=O)NCc3ccc(F)cc3)no2)c1	-3%	.	.	-12%	.
CC1=NN(C(N)=S)C(=O)C1N=Nc1ccccc1C(=O)O (stereo not drawn)	.	-4%	-2%	5%	7%
CCOC(=O)C1CCN(c2nc3c(S(=O)(=O)c4ccc(Br)cc4)nnn3c3ccsc23)CC1	.	.	.	3%	.
CC(C)CC(=O)NNC(=S)Nc1ccc(S(N)(=O)=O)cc1	7%	-1%	-3%	-19%	3%
CCc1ccc(C(=O)CSc2n[nH]c(-c3ccncc3)n2)cc1	-9%	-3%	-1%	24µM*	-1%
Cc1cccc(-c2nnc(NC(=O)c3cccs3)s2)c1	?	10%	27%	7.6µM*	20%
SMILES	SMN2 splice enh	ELG1 genotox	NPC1 prom act	FLuc counter	Rab9 prom act
COc1ccc(NC(=O)c2ccco2)cc1NC(=O)c1ccccc1F	.	3%	0%	-12%	1%
Cc1ccc2oc(-c3ccc(NC(=O)c4cccnc4)cc3)nc2c1	2µM*	?	2.5µM*	6µM*	2.2µM*
CC1=NN(C(N)=S)C(=O)C1N=Nc1cccc(C(=O)O)c1 (stereo not drawn)	.	2%	?	4.8µM*	2.5µM*
COc1cc(CCNC(C)=O)c(C(=O)/C=C/c2cccc(OC)c2OC)cc1OC	-48%	.	.	.	.
FC(F)C(F)(F)C1=CC(c2ccccc2)=NCCN1	1%	1%	-4%	3%	6%
O=C(NC1=NCCS1)c1ccc(N2CCCC2=O)cc1	?	8%	20%	-8%	?
COc1ccc(-n2ncc3c2ncn2nc(COc4ccc(Cl)cc4)nc32)cc1	2%	.	.	1%	.
O=C(Nc1nccs1)c1ccc(-c2ccc([N+](=O)[O-])cc2)o1	13µM*	?	1.8µM*	6µM*	1.4µM*
COc1ccc(C(=O)Nc2ccc(C(=O)NCCc3ccc(OC)c(OC)c3)cc2)cc1	.	?	-4%	1%	-1%
Cc1ccc2nc(-c3cccnc3)oc2c1	?	?	?	8.5µM*	1.3µM*
O=C(Cn1cc(S(=O)(=O)N2CCCC2)c(S(=O)(=O)N2CCCC2)c1)Nc1cccc(F)c1	.	.	.	1%	.
COC(=O)C1=C(C)N(CC2CC2)C(=O)N[C@H]1CCc1ccccc1	-1%	.	.	.	.
COc1cccc(CNC(=O)CCCCCn2c(=O)[nH]c3cc(OC)c(OC)cc3c2=O)c1	7%	.	.	-8%	.
COc1ccc2c(c1OC)C(=O)N(c1ccc(C)cc1)C2	.	18µM*	1.1µM*	3µM*	0.71µM*
Cc1c(NC(=O)c2ccc(Br)o2)cccc1-c1nc2ccccc2o1	10%	.	.	-8%	.
COc1ccc2nc(N3CCC(C)CC3)c(C#N)cc2c1	20µM*	?	?	11µM*	4µM*
CC(=O)c1c(C)[nH]c(C(=O)NCCc2cccc(C)c2)c1C	11%	6%	?	17µM*	?
Cc1cc(C)n(-c2nnc(NC(C)(C)C)nn2)n1	13µM*	?	?	21µM*	3.2µM*
Cc1ccc(S(=O)(=O)Nc2ncnc3sc(C)c(C)c23)cc1	.	-6%	-6%	-3%	0%
O=C(Nc1cccc(Cl)c1Cl)c1cc(S(=O)(=O)N2CCC3(CC2)OCCO3)ccc1F	.	.	.	-2%	.
COc1ccccc1-c1nc2n(n1)C(c1ccccc1Cl)C(C(=O)Nc1cccnc1)=C(C)N2 (stereo not drawn)	6%	.	.	2%	.
CNc1ccc(O)cc1	8%	.	.	.	.
CCN(CC)CCCn1c(-c2ccccc2)nc2c(NCCOC)nc(C)nc21	-1%	.	.	.	.
c1ccc(CN2CCN(C3=Nc4cccc5cccc3c45)CC2)cc1	9%	12%	13%	11µM*	14%
Cc1ccc(Nc2nc(NCCO)c3ccccc3n2)cc1C	.	-13%	2%	7.6µM*	-6%
Cc1cccc(NC(=O)c2ccccc2O)c1C	11%	2%	?	13µM*	?
COc1ccc(OCC(=O)N/N=C2/C=C(C)CC2)cc1	3%	-1%	0%	-6%	-12%
COc1ccc(C(=O)NCC(=O)c2ccccc2)cc1	.	9.2µM*	2.8µM*	12µM*	3.5µM*
CCCCNC(=O)/C(C#N)=C/c1cccnc1	5µM*	13%	4%	1%	3%
